Glioma ERSR ind: ER stress response induction in glioma. U87-MG GRP78 promoter luciferase reporter, 16 h. Potency, µM, inactives show top-dose activation, most hits filed as activators. hit rate 0.02% among 420,000. AID 602332; further: potency means the concentration at half of the fitted maximal effect; series mostly up to about 76 µM; % of control where 0% means no effect; nearly all actives have a fitted effect of over 35% in size
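ERSR induction read as luciferase luminescence (Bright-Glo, 10 min at room temperature) in stably transfected human U87-MG glioma cells exposed to compounds for 16 h, using GRP78 as sensor.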
TCR activator: activators of T cell receptors; primary human leukocytes, anti-CD3, IL-2 HTRF, 48 h; Potency, µM (highest dose often 9.22 µM), inactives show top-dose activation of IL-2 secretion, actives largely listed as activators; 330,000 tested, under 10 active; AID 504894; further: % of control where 0% means no effect
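IL-2 release read by HTRF sandwich (Eu cryptate donor, d2 acceptor, 665 nm emission) after 48 hr exposure of primary human leukocytes to compound together with anti-CD3 beads in the absence of co-stimulatory signals.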
Mito fusion yeast: inhibitors of mitochondrial division or activators of mitochondrial fusion; S. cerevisiae fusion-defective mutant growth rescue, CellTiterGlo 48 h; Potency, µM (series often up to 46.1 µM), for the others: at the highest dose growth rescue (activation), actives largely listed as activators; hit rate 0.23% among 320,000; further: potency means the concentration at half of the fitted maximal effect; % of control where 0% means no effect; nearly all actives have a fitted effect of over 45% in size
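Luminescent cell viability in 1536-well qHTS format served as the measure of rescued growth in ts fusion-mutant S. cerevisiae cultured on non-fermentable YPEG for 48 hours at 37C.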
MBNL1-CUG inh: blocks human MBNL1 binding to CUG repeat RNA; Q9NR56; TR-FRET MBNL1-His/biotin-(CUG)12 binding, 665/545 ratio; Potency, µM (titrated, usually from 57.5 µM), for the others: top-dose activity change, negative = inhibition, usual class: inhibitors; hit rate 0.036% among 280,000; active means well fitted inhibition curve with a large enough effect in the signal ratio, with a control signal flat, not every such curve was filed as active; inconclusive means small, poorly fitted or top-dose-only effect, or effect the other way, or a change in a side signal; inactive means no such curve, though single readings can be large or run the other way; the % refers to the signal ratio; further: potency means the concentration at half of the fitted maximal effect; on the % scale 0 is the no-effect control and ±100 the full control effect
Target sequence (Q9NR56 whole entry, looked up): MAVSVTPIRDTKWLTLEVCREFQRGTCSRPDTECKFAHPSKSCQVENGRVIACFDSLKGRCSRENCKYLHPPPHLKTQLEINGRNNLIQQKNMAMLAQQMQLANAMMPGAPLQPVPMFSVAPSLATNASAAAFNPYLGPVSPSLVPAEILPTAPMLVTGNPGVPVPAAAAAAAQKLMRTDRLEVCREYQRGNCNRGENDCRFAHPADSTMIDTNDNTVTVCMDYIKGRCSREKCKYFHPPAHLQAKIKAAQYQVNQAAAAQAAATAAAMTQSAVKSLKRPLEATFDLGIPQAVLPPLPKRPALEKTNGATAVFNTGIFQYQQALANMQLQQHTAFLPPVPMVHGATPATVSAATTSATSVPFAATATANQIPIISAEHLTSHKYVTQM
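Compound titration spanned 92 nM–58 uM against the MBNL1-His/biotin-(CUG)12 complex. After 60 min at room temperature with 5 nM streptavidin-XL665 and 0.055 ng/ul terbium anti-His, ratiometric 665/545 nm emission (Ex 340 nm) normalized to controls.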
AT treatment: potential ataxia-telangiectasia treatments restoring KAP-1 phosphorylation; Potency, µM (titrated, usually from 57.5 µM), for inactives: at the top dose activation, actives largely listed as activators; F2112 A-T fibroblasts, KAP-1 phosphorylation AlphaLISA; neocarzinostatin DNA damage 30 min before lysis; hit rate 0.19% among 320,000; further: potency means the concentration at half of the fitted maximal effect; % of control where 0% means no effect; nearly all actives have a fitted effect of over 45% in size
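hTERT-immortalized A-T patient fibroblasts (F2112), 500 cells/well in OPTI-MEM, 1% FBS, got compounds for 60 min, then NCS for 30 min at 37C. Lysates were then assayed for phospho-KAP-1 by AlphaLISA (anti-pKAP1 donor, anti-KAP1 acceptor beads), 6 hr at 25C.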
ClpP mod: qHTS Assay for Activators of ClpP | ATP-dependent Clp protease proteolytic subunit (Bacillus subtilis (strain 168)), P80244 | purified B. subtilis ClpP, FRET peptide cleavage, 20 min | Potency, µM (series often up to 57.5 µM), inactives show top-dose activity change, negative = active | hit rate 1.9% among 340,000 | AID 651965, 2013; active means well fitted falling curve with a large enough effect; inconclusive means small, poorly fitted or top-dose-only effect; inactive means no such curve, though single readings can be large or run the other way; further: potency means the concentration at half of the fitted maximal effect; the source files actives as falling curves though it sought activators and does not explain the sign; nearly all actives have a fitted effect of over 65% in size
Target sequence (P80244 whole entry, looked up): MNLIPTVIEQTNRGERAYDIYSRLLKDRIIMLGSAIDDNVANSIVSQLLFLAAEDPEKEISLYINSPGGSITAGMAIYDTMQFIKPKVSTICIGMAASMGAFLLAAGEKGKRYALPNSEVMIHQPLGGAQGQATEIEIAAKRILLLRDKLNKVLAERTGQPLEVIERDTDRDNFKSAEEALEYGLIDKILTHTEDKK
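FRET quenching reversal measured ClpP activation: 10 microg/mL B. subtilis ClpP at pH 8 with the FRET-FV decapeptide, read at 430 nm after 320 nm excitation. The 20-min minus 0-min signal was scaled between DMSO/no-enzyme wells and ADEP (5.8 microM final).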
* hit, by the source's call; [ ] = remark or other dose. Sampled rows, rich in hits. Any-hit rate of the full collection: about 1.8%. Unless noted, the call rests on the fitted dose curve; in most records, active means well fitted curve in the direction sought with a large enough effect; inconclusive means small, poorly fitted or top-dose-only effect, or another doubt; inactive means no such curve, though single readings can be large; an effect the other way counts as inactive or inconclusive.

How did Clc1ccc(C(c2ccccc2Cl)C(Cl)Cl)cc1 (configuration not stated) do in these assays?
Glioma ERSR ind: -4%; TCR activator: 0%; Mito fusion yeast: inconclusive; AT treatment: 28µM*; ClpP mod: -2%

How did COc1ccccc1Oc1coc2c(CN3CCOCC3)c(O)ccc2c1=O do in these assays?
Glioma ERSR ind: -7%; TCR activator: 2%; Mito fusion yeast: -1%; MBNL1-CUG inh: -8%; AT treatment: -11%

What do the screens show for `COc1ccc(OC)c(-c2cc(C(=O)Nc3c(C)nn(Cc4ccc(Cl)cc4)c3C)no2)c1`?
Glioma ERSR ind: -4%; Mito fusion yeast: -4%; MBNL1-CUG inh: 3%; AT treatment: -6%; ClpP mod: 35µM*

Results for CCOC(=O)c1cc(C(=O)NN)c(C)nc1C ?
Glioma ERSR ind: -5%; TCR activator: 1%[46.1 µM]; Mito fusion yeast: -6%; MBNL1-CUG inh: -4%; AT treatment: -17%; ClpP mod: -4%

What do the screens show for `Fc1cccc2sc(Nc3nnc(-c4ccco4)o3)nc12`?
Glioma ERSR ind: 5%; TCR activator: 2%; Mito fusion yeast: 5%; MBNL1-CUG inh: 40%; AT treatment: 26%; ClpP mod: 25µM*

What do the screens show for `CS(=O)(=O)c1ccc(-c2ccc3c(c2)CC(CNC(=O)C2(N4CCOCC4)CCCCC2)O3)cc1` (configuration not stated)?
Glioma ERSR ind: -2%

Results for O=CN/C=C/c1cc(O)ccc1O ?
Glioma ERSR ind: -8%; TCR activator: 2%; Mito fusion yeast: -6%; MBNL1-CUG inh: 15%; AT treatment: 0%; ClpP mod: 22µM*

What do the screens show for `COc1ccccc1N1CCN(C(=O)c2sc3nc(C)nc(N4CCN(c5ccccn5)CC4)c3c2C)CC1`?
Glioma ERSR ind: -5%; TCR activator: 2%; Mito fusion yeast: 28µM*; MBNL1-CUG inh: 8%; AT treatment: 0%; ClpP mod: -2%

How did CC(C)(C)CC(C)(C)c1ccc(OCC(=O)N/N=C/c2ccc(S(=O)(=O)O)o2)cc1 do in these assays?
Glioma ERSR ind: -4%; TCR activator: 0%; Mito fusion yeast: inconclusive; MBNL1-CUG inh: inconclusive; AT treatment: 0%; ClpP mod: 2%

What do the screens show for `Cn1c(=N)n(CC(O)c2ccco2)c2ccccc21` (configuration not stated)?
Glioma ERSR ind: -3%; TCR activator: 4%; Mito fusion yeast: 2%; MBNL1-CUG inh: -5%; AT treatment: -2%; ClpP mod: 1%

How did O=Cc1cc2c3c(c1)CCCN3CCC2 do in these assays?
Glioma ERSR ind: -4%; ClpP mod: inconclusive

Results for CN(C)c1ncnc2sc(-c3ccccc3)cc12 ?
Glioma ERSR ind: 3%; TCR activator: 6%; Mito fusion yeast: -3%; MBNL1-CUG inh: inconclusive; AT treatment: 2%; ClpP mod: 3%

How did Cc1ccc(C)c2sc(N3CCN(C(=O)c4ccc([N+](=O)[O-])o4)CC3)nc12 do in these assays?
Glioma ERSR ind: -2%; TCR activator: -4%; Mito fusion yeast: 20µM*; AT treatment: -8%; ClpP mod: -4%

What do the screens show for `CCSc1nc(-c2ccc(OC)cc2)n(-c2nc3ccccc3s2)n1`?
Glioma ERSR ind: 2%; TCR activator: 1%; Mito fusion yeast: 13%; MBNL1-CUG inh: 9%; AT treatment: 3%; ClpP mod: 28µM*

What do the screens show for `Brc1c(CSc2nc3ccccc3o2)nc2ncccn12`?
Glioma ERSR ind: 0%; TCR activator: 1%; Mito fusion yeast: 3%; MBNL1-CUG inh: 37%; AT treatment: 2%; ClpP mod: 25µM*

How did CC1CC(NC(=O)c2cc3c(=O)n4ccccc4nc3n2C)CC(C)(C)C1 (configuration not stated) do in these assays?
Glioma ERSR ind: 1%; TCR activator: -3%; Mito fusion yeast: 11%; MBNL1-CUG inh: 4%; AT treatment: 28µM*

What do the screens show for `COc1cc(OC)c(OC)cc1/C=N/NC(=O)CC1C(=O)NN=C1C` (configuration not stated)?
Glioma ERSR ind: -7%; TCR activator: -4%; Mito fusion yeast: -7%; MBNL1-CUG inh: 14%; AT treatment: 3%; ClpP mod: 28µM*

What do the screens show for `COC(=O)[C@H](CC(C)C)NC(=O)c1ccc(NC[C@@H](N)CS)cc1-c1cccc2ccccc12`?
Glioma ERSR ind: -5%

What do the screens show for `CCCN(CCC)C(=O)C(CCC(=O)OCCCN1CCN(CCOC(=O)Cc2c(C)n(C(=O)c3ccc(Cl)cc3)c3ccc(OC)cc23)CC1)NC(=O)c1ccccc1` (configuration not stated)?
Glioma ERSR ind: -4%

Results for O=C(NCc1ccccc1)C(CCc1ccccc1)n1c(=O)c(-c2cc3ccccc3[nH]2)nc2ccccc21 (configuration not stated) ?
ClpP mod: 11%

What do the screens show for `COc1cc2[nH]c(=O)n(CCC(=O)NC3CCCC3)c(=O)c2cc1OC`?
Glioma ERSR ind: 4%; TCR activator: -5%; Mito fusion yeast: -3%; MBNL1-CUG inh: -2%; AT treatment: 4%; ClpP mod: 28µM*

How did CC(C)=CCC/C(C)=C/CC/C(C)=C/CCC1(C)CCc2cc(O)ccc2O1 (configuration not stated) do in these assays?
ClpP mod: -2%

Results for CCN(CC)C(=O)CSc1nnc(-c2cc(-c3ccc(Cl)cc3)nc3ccccc23)o1 ?
Glioma ERSR ind: -5%; TCR activator: 3%[46.1 µM]; Mito fusion yeast: -2%; MBNL1-CUG inh: -9%; AT treatment: -5%; ClpP mod: -2%

Results for CCOC(=O)/C(=N\Nc1ccc(Br)cc1)N1CC(C)OC(C)C1 (configuration not stated) ?
Glioma ERSR ind: -6%; TCR activator: 4%; Mito fusion yeast: inconclusive; MBNL1-CUG inh: -10%; AT treatment: 25µM*

How did C[n+]1c(/C=C/c2ccc(N)cc2)sc2ccccc21 do in these assays?
Glioma ERSR ind: 1%; ClpP mod: -6%

How did N#Cc1nc(COc2ccc(-c3ccccc3)cc2)oc1N1CCC(C(N)=O)CC1 do in these assays?
Glioma ERSR ind: -2%; ClpP mod: -3%

How did CCOC(=O)c1snc(C(=O)NC2CCCCC2)c1N do in these assays?
Glioma ERSR ind: 10%; TCR activator: -8%; Mito fusion yeast: 15%; MBNL1-CUG inh: 17%; AT treatment: 10%; ClpP mod: inconclusive

What do the screens show for `CC12CCC(C)(c3nc4ccccc4nc31)C2(C)C`?
Glioma ERSR ind: 3%; TCR activator: 0%; Mito fusion yeast: -2%; MBNL1-CUG inh: -6%; AT treatment: -6%

What do the screens show for `Cc1sc2ncnc(-n3cnc4ccccc43)c2c1C`?
Glioma ERSR ind: -2%; Mito fusion yeast: -8%; MBNL1-CUG inh: 5%; AT treatment: 3%; ClpP mod: 28µM*

Screens: PubChem, National Center for Advancing Translational Sciences (NCATS)
